FLuc counter = inhibits or activates purified firefly luciferase, miR-21 counter-screen; P08659; purified FLuc, Km substrates, luminescence inhibition; Potency, µM (top dose mostly 57.5 µM), without a hit: at the highest dose activity change, negative = inhibition, usual class: inhibitors; 360,000 tested, 6.9% active;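 note: plate controls were vehicle for no effect and reference inhibitor for full effect; nearly all actives have a fitted effect of over 55% in size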
Target sequence (P08659 whole entry, looked up): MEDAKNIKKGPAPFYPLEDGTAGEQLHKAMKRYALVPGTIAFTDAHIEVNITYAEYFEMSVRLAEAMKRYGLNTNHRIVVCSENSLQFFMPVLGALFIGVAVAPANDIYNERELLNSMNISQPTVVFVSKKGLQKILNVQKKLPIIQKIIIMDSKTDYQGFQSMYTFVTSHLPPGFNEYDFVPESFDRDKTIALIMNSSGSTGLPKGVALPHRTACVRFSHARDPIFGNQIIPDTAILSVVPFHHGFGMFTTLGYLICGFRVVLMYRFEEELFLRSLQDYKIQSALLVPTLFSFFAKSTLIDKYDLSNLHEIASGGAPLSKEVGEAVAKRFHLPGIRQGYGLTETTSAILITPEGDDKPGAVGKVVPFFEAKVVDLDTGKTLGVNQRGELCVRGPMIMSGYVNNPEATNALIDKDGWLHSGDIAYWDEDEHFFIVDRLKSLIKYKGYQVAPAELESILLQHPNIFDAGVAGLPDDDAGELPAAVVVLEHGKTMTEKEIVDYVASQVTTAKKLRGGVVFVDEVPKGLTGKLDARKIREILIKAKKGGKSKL
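Biochemical qHTS of compounds, final roughly 60 µM downward over six points, against 10 nM purified firefly luciferase using Km concentrations of substrates (10 uM D-luciferin, 10 uM ATP) in Tris acetate pH 7.5 buffer; luminescence output.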
SMN2 splice up = SMN2 splice variant enhancement. 210,000 tested, 2.8% active. HEK293 SMN2-luciferase splicing reporter, luminescence, 30-36 h. Potency, µM (titrated, usually from 46.1 µM), without a hit: at the highest dose activity change, positive = activation, usual class: activators; note: % of control where 0% means no effect; nearly all actives have a fitted effect of over 55% in size
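HEK293 cells carry an SMN2 minigene-luciferase reporter in which exon 7 inclusion puts luciferase in frame. Cells were seeded at 2000 cells/well, attached for 10-12 hours, then exposed to compounds for 30-36 hours at 37C before ONE-Glo luminescence.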
NPC1 promoter act = activates the NPC1 promoter | Huh7 NPC1 promoter luciferase reporter, 24 h | Potency, µM (titrated, usually from 9.22 µM), for the others: top-dose activation, most hits filed as activators | 320,000 tested, 2.4% active | AID 485313; note: % of control where 0% means no effect; nearly all actives have a fitted effect of over 60% in size
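Readout is luciferase luminescence, reflecting NPC1 promoter activation in stably transfected Huh7 cells after 24 h compound exposure at 37 °C in reduced-serum medium with 10% FBS.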
Rab9 prom act = activates the Rab9 promoter; Huh7 Rab9 promoter-luciferase reporter, luminescence, 24 h; Potency, µM (doses to about 9.22 µM), for the others: at the top dose activation, negative = inhibition, most hits filed as activators; 320,000 tested, 2.8% active; AID 485297; note: % of control where 0% means no effect; nearly all actives have a fitted effect of over 60% in size
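Luminescence read-out: Huh7 cells stably expressing Rab9-luciferase, treated 24 h with compound at 37 °C, then lysed with luciferase reagent for 10 min at ambient before reading.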
ELG1 genotox = induces genotoxicity in HEK293T cells with luciferase-tagged ELG1. Potency, µM (titrated, usually from 46 µM), for the others: at the highest dose activity change, positive = activation, actives largely listed as activators. AID 504466. HEK293T ELG1-luciferase reporter, luminescence, 16 h. 330,000 tested, 1.3% active; note: % of control where 0% means no effect; nearly all actives have a fitted effect of over 60% in size
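Cells (2,000/well) expressing the ELG1-luciferase fusion are dosed by pin tool and kept 16 hr at 37 °C, 5% CO2. Signal comes from ONE-Glo luciferase reagent after 30 min at room temperature.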
* = called active by the depositor; u = inconclusive; x = no result given; [ ] = dose if it differs, or a comment. Sampled rows, rich in hits. Any-hit rate of the full collection: about 7.4%. Calls come from the whole dose curve; as a rule, active = well fitted curve in the direction sought with a large enough effect; inconclusive = small, poorly fitted or top-dose-only effect, or another doubt; inactive = no such curve, though single readings can be large; an effect the other way counts as inactive or inconclusive. Potency is the fitted concentration of half-maximal effect.

SMILES	FLuc counter	SMN2 splice up	NPC1 promoter act	Rab9 prom act	ELG1 genotox
CCOC(=O)c1sc(NC(=O)CC)c(C#N)c1C	4.2%	-0.4%	-11.1%	-3.1%	21.1%
O=C(COc1ccccc1)c1cn(CC(=O)N2CCCC2)c2ccccc12	21.3µM*	-8.3%	-0.6%	-1.8%	0.9%
O=C(O)Cc1cccc2c(=O)cc(-c3ccccc3)oc12	x	-8.3%[9.22 µM]	x	x	x
Cc1cc2nc(-c3ccc(SCC(=O)N4CCN(C(=O)c5ccco5)CC4)nc3)[nH]c2cc1C	0.477µM*	7.94µM*	3.55µM*	3.55µM*	-5.3%
COc1cccc(NC(=O)COc2ccc(Br)c(C)c2)c1	19µM*	x	-1.3%	10.6%	15.3%
CCOC(=O)Cc1nn(C)c(=O)c2ccccc12	-1.1%	5.62µM*	-1.5%	0.0%	4.9%
CCCn1nc(C(=O)NNC(=O)Cc2ccc(S(=O)(=O)N3CCOCC3)s2)c2ccccc2c1=O	4.6%	x	4.7%	-3.1%	0.0%
COc1ccccc1/C=C1/SC(=S)N(CCC(=O)Nc2cccnc2)C1=O	-9.7%	x	-2.3%	17.8%	-0.6%
Cc1cc(N2Cc3ccccc3C2)ccc1C=O	6.75µM*	x	u	0.316µM*	5.8µM*
O=C(Nc1cnc2ccccc2c1)c1ccncc1	12µM*	21.5%	1.78µM*	3.16µM*	2.31µM*
COc1ccc(NC(=O)CCc2c(C)nn(-c3ccc(N4CCOCC4)nn3)c2C)cc1	u	x	16.4%	15.5%	16.7%
O=C(CSc1nncc2ccccc12)Nc1ccccc1	16.9µM*	x	-0.8%	-0.4%	0.5%
CCOc1ccc(NC(=O)CSc2ncn[nH]2)cc1	u	1.2%	10.9%	21.8%	10.6%
Cc1nc(-c2ccccc2)nc2sc(C(=O)c3ccc(F)cc3)c(N)c12	5.4%	x	2.7%	-3.9%	6.3%
CC(=O)Nc1ccc(C(=O)COC(=O)c2ccco2)c(F)c1	13.5µM*	x	-4.1%	-7.7%	3.7%
C=CC(C)(C)c1cc2cc3ccoc3cc2oc1=O	21.3µM*	-10.6%	-3.4%	2.3%	4.3%
COC(=O)[C@@H]1C[C@@]2(O)[C@@H](O)[C@@H](O)[C@@H](O)C[C@H]2N1CC(c1ccccc1)c1ccccc1	-0.2%	-5.0%	-2.1%	-9.6%	2.5%
O=C(N/N=C\c1ccccn1)c1ccccc1O	12µM*	18.0%	-0.1%	13.5%	u
Cc1ccc(C(=O)O/N=C/c2ccc(N(C)C)cc2)cc1	u	x	1.3%	20.5%	13.4%
O=C1/C(=C/c2cccnc2)CC/C1=C\c1cccnc1	u	-20.8%	-1.6%	-8.6%	-22.4%
CCc1ccc(-c2cc(C(=O)NN3CCOCC3)c3ccccc3n2)cc1	4.78µM*	1.0%	9.9%	2.6%	3.3%
Cc1ccc(C2=N/C(=C\N(C)C)C(=O)O2)cc1	15.1µM*	15.8%	u	u	14.6µM*
COc1cccc(CN2C(=NC(=O)C3CC3)SC3CS(=O)(=O)CC32)c1 (stereo not given)	3.1%	x	1.1%	-2.5%	2.0%
CCCN1CCC(=O)N([C@H](CSc2ccc(Br)cc2)c2ccccc2)CC1	16.9µM*	x	22.2%	u	11.7%
COc1ccc(S(N)(=O)=O)cc1C(=O)OCCCOc1ccc(F)cc1	-1.1%	x	-4.3%	-8.6%	-5.2%
SMILES	FLuc counter	SMN2 splice up	NPC1 promoter act	Rab9 prom act	ELG1 genotox
O=C(Nc1ccc(Cl)cc1)Nc1ccccc1C(=O)NCc1ccco1	19µM*	13.3%	4.5%	7.0%	18.5%
O=C(OC1Cc2c(O)cc(O)cc2OC1c1cc(O)c(O)c(O)c1)c1cc(O)c(O)c(O)c1 (stereo not given)	x	3.5%	x	x	x
O=C(Nc1ccccc1N1CCOCC1)c1cc2c(s1)CCCCC2	4.78µM*	x	26.8%	u	6.8%
Cc1ccc(C(=O)Cn2nnc(-c3ccccc3)n2)cc1	19µM*	x	1.7%	20.4%	-0.9%
CC(C)=NNc1nc(-c2ccccc2)cs1	19µM*	-16.6%	15.6%	12.3%	u
O=C(COCc1cc(-c2ccc(F)cc2)on1)Nc1cc(F)ccc1F	5.8%	x	x	x	x
COc1cccc2cc(C(=O)Oc3ccccc3)c(=O)oc12	12µM*	x	-3.2%	-2.3%	2.2%
N/C(=N\OC(=O)c1cccs1)c1cccc(Br)c1	1.07µM*	12.0%	-1.1%	1.2%	u
COc1ccc(NC(=O)c2cc(-c3ccccc3OC)on2)cc1	9.53µM*	u	-3.2%	0.2%	u
Cc1ccc(NC(=O)C2C(=O)N(CCO)C3(C)CC2c2ccccc2O3)cc1 (stereo not given)	-0.9%	u	7.1%	19.1%	9.6%
O=C(/C=C/c1cccc([N+](=O)[O-])c1)Nc1ccccn1	-1.2%	26.8%	u	2.82µM*	15.9%
Cc1ccc(NC(=O)c2ocnc2C)cc1Cl	12µM*	14.1µM*	u	3.16µM*	u
Cc1nn(-c2ccccc2)c2sc(C(=O)N3CCOCC3)cc12	10.7µM*	11.2µM*	u	3.55µM*	u
COc1cccc2cc(-c3nnc(-c4ccc(Cl)cc4)o3)c(=O)oc12	1.69µM*	-0.5%	x	x	x
S=C(NCCNCc1ccccc1)NC1CCCCC1	0.0%	-5.6%	-1.4%	-8.0%	-18.5%
Cc1cc(C(=O)CSc2nc3ccccc3[nH]2)c(C)n1Cc1ccco1	0.757µM*	u	0.708µM*	0.501µM*	u
Cc1cccc(NC(=O)CCCN=C2NS(=O)(=O)c3ccccc32)c1C	2.5%	x	1.5%	-4.2%	1.4%
CCc1ccc(Nc2cc(C)nc3nc(Cc4ccc(Cl)cc4)nn23)cc1	-9.4%	-26.4%	x	x	x
COC(=O)c1cccc(NC(=O)Cc2nc(-c3ccccc3)sc2-c2ccc(C)cc2)c1	-1.4%	4.6%	-6.6%	6.1%	-2.8%
